Compounds without any hit were thinned out: in the full panel of roughly 83,000, 20% have a hit.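 The endpoint reported here, percent growth, reads 100 for growth as untreated, 0 for no net growth and -100 for all cells dead.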 Active and inactive are the calls of the source. How the source made its calls: active means growth percent below 10; inactive means the rest.
Columns and labels:
Experiment in all cases: NCI-60 one-dose screen, 48 h (100 = growth as untreated, 0 = no growth, -100 = all killed)
Settings in all cases: 10 µM unless noted
SR leukemia = tested on: SR leukemia
RPMI-8226 leukemia = tested on: RPMI-8226 leukemia
OVCAR-8 ovarian = tested on: OVCAR-8 ovarian
OVCAR-5 ovarian = tested on: OVCAR-5 ovarian
OVCAR-4 ovarian = tested on: OVCAR-4 ovarian
SK-OV-3 ovarian = tested on: SK-OV-3 ovarian
IGROV1 ovarian = tested on: IGROV1 ovarian
OVCAR-3 ovarian = tested on: OVCAR-3 ovarian
HS 578T breast = tested on: HS 578T breast
NCI/ADR-RES ovarian = tested on: NCI/ADR-RES ovarian
T-47D breast = tested on: T-47D breast
BT-549 breast = tested on: BT-549 breast
MDA-MB-435 melanoma = tested on: MDA-MB-435 melanoma
SW-620 colon = tested on: SW-620 colon
MCF7 breast = tested on: MCF7 breast
HCT-116 colon = tested on: HCT-116 colon
HCC-2998 colon = tested on: HCC-2998 colon
KM12 colon = tested on: KM12 colon

Measured: growth

O=C1Nc2cc(-c3cccc([N+](=O)[O-])c3)ccc2/C1=C/c1ccc[nH]1
inactive: SR leukemia 11.3% | RPMI-8226 leukemia 81.3% | OVCAR-8 ovarian 101% | OVCAR-5 ovarian 48.8% | OVCAR-4 ovarian 45.4% | SK-OV-3 ovarian 59.6% | IGROV1 ovarian 54.5% | OVCAR-3 ovarian 70.6% | HS 578T breast 102% | NCI/ADR-RES ovarian 99.2% | BT-549 breast 23% | MDA-MB-435 melanoma 97.7% | SW-620 colon 93.3% | MCF7 breast 16% | HCT-116 colon 97.9% | HCC-2998 colon 61% | KM12 colon 46.7%
active: T-47D breast -10.6%

NS(=O)(=O)c1ccc(CCN2C(=O)c3cc(Cl)c(Cl)cc3C2=O)cc1
inactive: SR leukemia 96% | RPMI-8226 leukemia 104% | OVCAR-8 ovarian 106% | OVCAR-5 ovarian 108% | OVCAR-4 ovarian 104% | SK-OV-3 ovarian 113% | IGROV1 ovarian 107% | OVCAR-3 ovarian 109% | HS 578T breast 108% | NCI/ADR-RES ovarian 105% | T-47D breast 98.4% | BT-549 breast 109% | MDA-MB-435 melanoma 108% | SW-620 colon 110% | MCF7 breast 98.6% | HCT-116 colon 100% | HCC-2998 colon 90.2% | KM12 colon 100%

O=C(/C=C/c1ccc[nH]1)c1ccc(-n2ccc(C(F)(F)F)n2)c(F)c1
inactive: SR leukemia 80.3% | OVCAR-8 ovarian 95.6% | OVCAR-5 ovarian 90.9% | OVCAR-4 ovarian 99.2% | SK-OV-3 ovarian 121% | IGROV1 ovarian 93.4% | OVCAR-3 ovarian 99.8% | HS 578T breast 98% | NCI/ADR-RES ovarian 93.1% | T-47D breast 70.9% | MDA-MB-435 melanoma 99.3% | SW-620 colon 103% | MCF7 breast 30.9% | HCT-116 colon 85.6% | HCC-2998 colon 94.2% | KM12 colon 29.6%
active: RPMI-8226 leukemia -6.08% | BT-549 breast -2.69%

COc1ccccc1/C=C1\Oc2cc(OCCN3CCCC3)ccc2C1=O
inactive: RPMI-8226 leukemia 82.2% | OVCAR-8 ovarian 91.8% | OVCAR-5 ovarian 86.2% | OVCAR-4 ovarian 93.9% | SK-OV-3 ovarian 98.2% | IGROV1 ovarian 97.3% | OVCAR-3 ovarian 96.2% | HS 578T breast 80.6% | NCI/ADR-RES ovarian 90.9% | T-47D breast 90.1% | BT-549 breast 84.2% | MDA-MB-435 melanoma 94% | SW-620 colon 74% | MCF7 breast 68.1% | HCT-116 colon 47.1% | HCC-2998 colon 75.8% | KM12 colon 88.8%
active: SR leukemia -8.89%

COc1ccc(CCn2cncc2-c2c[nH]c3ccccc23)cc1
inactive: SR leukemia 93.3% | RPMI-8226 leukemia 73.4% | OVCAR-8 ovarian 93.5% | OVCAR-5 ovarian 90.2% | OVCAR-4 ovarian 79.4% | SK-OV-3 ovarian 87.7% | IGROV1 ovarian 56.4% | OVCAR-3 ovarian 88.4% | HS 578T breast 78.2% | NCI/ADR-RES ovarian 87.6% | T-47D breast 80.2% | BT-549 breast 90% | MDA-MB-435 melanoma 100% | SW-620 colon 87.9% | MCF7 breast 78.7% | HCT-116 colon 80.5% | HCC-2998 colon 91.8% | KM12 colon 97.8%

c1ccc(Cn2cnc3ccc(-c4nc(-c5ccc6c(c5)ncn6C5CCCCC5)cn5ccnc45)cc32)cc1
inactive: OVCAR-4 ovarian 16.8%
active: SR leukemia 5.45% | RPMI-8226 leukemia -41.2% | OVCAR-8 ovarian 2.45% | OVCAR-5 ovarian -29% | SK-OV-3 ovarian -22.2% | IGROV1 ovarian 5.81% | OVCAR-3 ovarian -35.7% | HS 578T breast 0.386% | NCI/ADR-RES ovarian 0.531% | T-47D breast -2.12% | BT-549 breast -44.7% | MDA-MB-435 melanoma -6.16% | SW-620 colon 2.17% | MCF7 breast 2.03% | HCT-116 colon -75.7% | HCC-2998 colon -88% | KM12 colon -39.4%

CCOc1cccc(-c2nc(N)nc(Nc3ccccc3SSc3ccccc3Nc3nc(N)nc(-c4cccc(OCC)c4)n3)n2)c1
inactive: RPMI-8226 leukemia 56.4% | OVCAR-8 ovarian 59.9% | OVCAR-5 ovarian 99.7% | OVCAR-4 ovarian 71.7% | SK-OV-3 ovarian 125% | IGROV1 ovarian 62.6% | OVCAR-3 ovarian 80.2% | HS 578T breast 69.2% | NCI/ADR-RES ovarian 19% | T-47D breast 44.5% | BT-549 breast 78.7% | MDA-MB-435 melanoma 88.8% | SW-620 colon 76.4% | MCF7 breast 70.1% | HCT-116 colon 57.2% | HCC-2998 colon 97.8% | KM12 colon 40.6%
active: SR leukemia 7.62%

O=C(CCN1CCCC1)Nc1ccc2c(NCc3ccccc3)c3ccccc3nc2c1
inactive: OVCAR-5 ovarian 14.8% | NCI/ADR-RES ovarian 72.5% | BT-549 breast 16.8%
active: SR leukemia -14.8% | RPMI-8226 leukemia -35.3% | OVCAR-8 ovarian 4.52% | OVCAR-4 ovarian -13.8% | SK-OV-3 ovarian -10.9% | IGROV1 ovarian 3.89% | OVCAR-3 ovarian -33.4% | HS 578T breast -10.7% | T-47D breast -5.83% | MDA-MB-435 melanoma -5.11% | SW-620 colon -20.4% | MCF7 breast -5.67% | HCT-116 colon -15.5% | HCC-2998 colon -37.4% | KM12 colon -2.03%

From PubChem BioAssay (NCI)
